# Pf growth 96h: P. falciparum growth inhibition at 96 hour, primary screen for plastid delayed-death inhibitors. AID 504834. P. falciparum luciferase reporter growth, 96 h. hit rate 6.9% among 320,000. Potency, µM (top dose mostly 28.7 µM), without a hit: at the top dose activity change, negative = inhibition, actives largely listed as inhibitors; further: potency means the concentration at half of the fitted maximal effect
#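 Parasite growth measured via integrated firefly luciferase reporter in P. falciparum. Infected erythrocytes at 2% hematocrit, 0.05% parasitemia final were treated 96 hours at 37 C under 5% CO2, and luminescence was read.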
# Marburg entry inh: inhibitors of Marburg virus binding or cell entry. AID 540276. hit rate 1.8% among 300,000. Potency, µM (series often up to 37.8 µM), for the others: at the top dose activity change, negative = inhibition, hits mostly inhibitors. Marburg virus pseudotyped entry inhibition, cell reporter; calls by dose curve; tested in HEK293 cells; further: potency means the concentration at half of the fitted maximal effect
# HCV inh: blocks hepatitis C virus; Potency, µM (highest dose often 41.8 µM), for inactives: at the top dose activity change, negative = inhibition, hits mostly inhibitors; AID 651820; Huh7.5.1 HCVcc-Cre infection, luciferase reporter, 44 h; hit rate 3.4% among 340,000; further: potency means the concentration at half of the fitted maximal effect
#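 Luciferase read-out (15 sec integration) after a 15 min room-temperature substrate step quantifies HCVcc-Cre infection. Cells, 1,000 per well, had compound added 4 h post-plating, then virus at ~0.5 moi, and were cultured 44 h.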
# HCMV antiviral: blocks human cytomegalovirus replication. activity change, negative = inhibition, % at 57.5 µM. HFF cells, HCMV-luciferase reporter, 72 h; hits give low values. hit rate 4.5% among 410,000. AID 1259415; in the data active means activity change below about -60%; inconclusive means no clear call, values can overlap the other calls; inactive means above about -39%
#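 Luciferase read-out from HCMV-luciferase-infected HFFs (MOI 1 PFU/cell) 72 h post infection at 37C; compounds added after 16 h cell attachment; activity normalized between buffer-only basal and Salinomycin (10uM) inhibitor controls.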
# Pf growth 48h: inhibits P. falciparum growth in the first generation, 48 h. hit rate 5.9% among 310,000. P. falciparum luciferase growth in erythrocytes, 48 h. Potency, µM (titrated, usually from 28.7 µM), for the others: at the highest dose activity change, negative = inhibition, usual class: inhibitors; further: potency means the concentration at half of the fitted maximal effect
#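 Erythrocytes infected with P. falciparum carrying an integrated firefly luciferase reporter (2% hematocrit, 0.1% parasitemia final) were exposed to compounds in RPMI 1640 with 0.5% Albumax at 37 C, 5% CO2. Growth inhibition was scored as reduced luminescence.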
# Lassa entry inh: Lassa virus entry inhibition; Lassa virus pseudotype entry inhibition, cell reporter; Potency, µM (series often up to 37.9 µM), inactives show at the highest dose activity change, negative = inhibition, usual class: inhibitors; hit rate 1.2% among 300,000; AID 540256; calls by dose curve; tested in HEK293 cells; further: potency means the concentration at half of the fitted maximal effect; nearly all actives have a fitted effect of over 50% in size
# * marks the source's active call; other numbers are inactive results; ? = inconclusive; · = no result shown; [ ] = dose if it differs, or a comment. Rows were chosen to be rich in hits. Some 14% of all compounds tested hit in one or more screens of this group. Unless noted, the call rests on the fitted dose curve; in most records, active means well fitted inhibition curve with a large enough effect; inconclusive means small, poorly fitted or top-dose-only effect, or another doubt; inactive means no such curve, though single readings can be large or run the other way. On the % scale 0 is the no-effect control and ±100 the full control effect.
SMILES,Pf growth 96h,Marburg entry inh,HCV inh,HCMV antiviral,Pf growth 48h,Lassa entry inh
COc1ccc2cc(-c3cc(C(=O)OCC(=O)NC4CCS(=O)(=O)C4)c4ccccc4n3)ccc2c1 (stereo not drawn),45%,3.2µM*,?,66,68%,3.5µM*
O=C(O)CN(CCN(CC(=O)O)CC(=O)O)CCN(CC(=O)O)CC(=O)O,?,-29%,·,·,-19%,2%
COc1ccc(-c2cc(C(F)(F)F)nc(SCC(=O)Nc3sc4c(c3C#N)CCC4)n2)cc1,1.7µM*,?,?,-25,4.1µM*,?
O=C(c1cccs1)N1N=C(c2ccccc2)CC1c1ccccc1 (stereo not drawn),2.6µM*,?,14µM*,?,?,?
CC(C)CCN1CCN(Cc2coc3ccccc3c2=O)CC1CCO (stereo not drawn),4.1µM*,21%[46.1 µM],20%,25,3%,10%[46.1 µM]
CCc1ccc(Nc2n[n+](-c3ccccc3)c(-c3cccc(C)c3)s2)cc1,8.3µM*,·,32µM*,-19,?,·
COc1cc2nc3occc3c(OC)c2cc1OC,15%,5%,?,-72*,29%,?
COC(=O)c1scc(C)c1NC(=O)C(Cl)c1ccccc1 (stereo not drawn),?,·,0%,-28,?,·
Cc1ccc(S(=O)(=O)NC(CC(C)C)C(=O)Nc2ccncc2)cc1 (stereo not drawn),5.9µM*,2%,5%,-17,5.2µM*,1%
COC(=O)N(/C=C/c1ccc(OC)cc1)CCc1ccc(OC)c(OC)c1,·,3%[14.2 µM],·,·,·,·
C#CCNC[C@@H]1CSCCS(=O)(=O)N1,·,·,·,6,·,-3%[46.1 µM]
CC1CN(c2nc3ccccn3c(=O)c2/C=C(\C#N)S(=O)(=O)c2ccccc2)CC(C)O1 (stereo not drawn),63%,-1%,7%,15,-12%,7%
Cc1ccc(CNC(C)c2ccccc2)s1 (stereo not drawn),·,?,·,9,·,?
COC1=C[C@@H](C(=O)N[C@H]2CCCC[C@H]2NC(C)=O)[C@@H](C)[C@H](c2ccccc2)CC1=O,·,?,·,·,·,7%[14.3 µM]
O=C(Nc1cc(Cl)cc(Cl)c1)c1cc(S(=O)(=O)N2CCC3(CC2)OCCO3)ccc1F,·,·,·,-9,·,17%[46.1 µM]
C#CCN(C[C@@H]1[C@@H](OC(=O)NCc2ccco2)[C@@H](OC(=O)NCc2ccco2)Cn2c(=O)n(CCCCCC)c(=O)n21)S(=O)(=O)c1ccc(C)cc1,·,·,·,-74*,·,·
NC(=O)C1(N2CCCCC2)CCN(C(=O)Nc2ccc(C(F)(F)F)cc2)CC1,·,15%[46.1 µM],·,35,·,0%[46.1 µM]
COc1ccc(CC(=O)Nc2cc(S(=O)(=O)N3CCOCC3)ccc2N2CCCC2)cc1OC,·,-4%[46.1 µM],8%,-15,·,28%[46.1 µM]
CCOC(=O)Cc1nn(Cc2nc(-c3ccc(C#N)cc3)cs2)c(=O)c2ccccc12,?,?,10µM*,?,?,?
c1ccc2c(c1)CCN(c1nc3cc4c(cc3s1)OCCO4)C2,·,?,?,-90*,19%,4.6µM*
CCc1cc2c(COC(=O)CCNS(=O)(=O)c3cccc(C(F)(F)F)c3)cc(=O)oc2cc1O,?,?,?,92,4.7µM*,-27%
Cc1ccc(C(=O)c2cc([N+](=O)[O-])ccc2N2CC(C)OC(C)C2)cc1 (stereo not drawn),?,·,-20%,-15,9.3µM*,·
CCOC(=O)C1CCN(C(=O)CCc2c(C)nc3c(-c4ccc(F)cc4)c(C)nn3c2C)CC1,10µM*,·,12%,?,·,·
CC1(C)Cc2nc3nc(SCC(=O)NCCc4ccccc4)n(-c4ccccc4)c(=O)c3cc2CO1,4.1µM*,13%,1%,-8,?,-9%
O=C(O)CCN1C(=O)C2CCCCC2C1=O (stereo not drawn),0.74µM*,-1%,13%,-7,·,0%
SMILES,Pf growth 96h,Marburg entry inh,HCV inh,HCMV antiviral,Pf growth 48h,Lassa entry inh
O=C(Cc1csc(N2CCOCC2)n1)N/N=C/c1ccc(Cl)cc1Cl,?,?,11µM*,2,·,?
COc1ccc(C2CC(c3ccc(Br)cc3)=NN2C(=O)CN2CCCC2)cc1 (stereo not drawn),-20%,?,10µM*,-16,?,?
Cc1ccc2nc(-c3ccccc3)cc(C(=O)N3CC(C)OC(C)C3)c2c1 (stereo not drawn),?,-23%,25%,2,10µM*,?
CCN(CC)S(=O)(=O)c1ccc(N2CCCC2)c(C(=O)OCC(=O)/C(C#N)=C(\C)N)c1,0%,13%,?,-6,9.3µM*,?
O=C(CCCN1C(=O)c2ccccc2C1=O)N1CC[C@@H](c2ccccc2)C1,·,0%,·,·,·,·
CCOc1ccc(N(CC)C(=O)COc2cc(=O)n(C)c3ccccc23)cc1,?,·,11%,-103*,?,·
O=C(CCCN1C(=O)/C(=C/c2cccs2)SC1=S)Nc1cccnc1,3%,?,?,-98*,-17%,?
Cc1cccc(NC(=O)C(Cc2ccccc2)NS(=O)(=O)c2ccc3c(c2)c(=O)n(C)c(=O)n3C)c1 (stereo not drawn),·,-9%[46.1 µM],·,-12,·,26%[46.1 µM]
OC(CN1CCN(c2ccccc2)CC1)c1c[nH]c2ccccc12 (stereo not drawn),-16%,-1%,-5%,-24,-17%,23%
Cc1noc(NS(=O)(=O)c2ccc(NS(=O)(=O)c3ccc(C(C)(C)C)cc3)cc2)c1C,·,·,·,-9,·,·
Cc1cn2c(=O)c(S(=O)(=O)Nc3ccc(F)cc3F)c(C)nc2s1,·,·,·,0,·,-17%[46.1 µM]
CC(C)c1nnc(N2C(=O)c3oc4ccccc4c(=O)c3C2c2cccc(O)c2)s1 (stereo not drawn),·,11%[46.1 µM],·,25,·,11%[46.1 µM]
Cc1sc2ncnc(N3CCC(C(=O)Nc4cc(S(C)(=O)=O)ccc4Cl)CC3)c2c1C,?,?,?,-33,9.3µM*,-3%
CC(C)c1ccc(NC(=O)CCNC(=O)Cn2ccc3ccccc3c2=O)cc1,36%,10%[46.1 µM],-7%,29,21%,?
C=C1CCC2[C@](C)(CO)C(O)CC[C@]2(C)C1C/C=C1/C(=O)OCC1O (stereo partly drawn),15µM*,·,·,·,?,·
COc1ccc(S[C@]2(c3nc(-c4cccnc4)no3)CC(=O)N[C@@H]2c2ccc(OC)cc2)cc1,·,·,·,24,·,·
Cc1ccc(CS(=O)Cc2ccc(C(=O)NC3CCC(C)CC3)o2)cc1 (stereo not drawn),-2%,?,11%,?,-15%,27%[46.1 µM]

# Screening data (PubChem)
